Laboratory results: PMC4336329 (PLoS ONE, 2015)
Screen size: about 310,000 compounds; about 14,000 (4.5%) showed an effect of 50% or more. Effects have a minus sign here. The sample holds strong results, similar compounds and a random draw of the others, so the mix is not that of the screen.

Target: human ether-à-go-go-related gene (hERG) potassium channel (human, UniProt Q12809)
Assay: primary screen, population patch clamp on CHO cells stably expressing hERG; higher = less effect of the substance
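Further: peak tail current of the secondary pulse compared with the same well before compound.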

Chain of human ether-à-go-go-related gene (hERG) potassium channel (Q12809 whole entry, looked up): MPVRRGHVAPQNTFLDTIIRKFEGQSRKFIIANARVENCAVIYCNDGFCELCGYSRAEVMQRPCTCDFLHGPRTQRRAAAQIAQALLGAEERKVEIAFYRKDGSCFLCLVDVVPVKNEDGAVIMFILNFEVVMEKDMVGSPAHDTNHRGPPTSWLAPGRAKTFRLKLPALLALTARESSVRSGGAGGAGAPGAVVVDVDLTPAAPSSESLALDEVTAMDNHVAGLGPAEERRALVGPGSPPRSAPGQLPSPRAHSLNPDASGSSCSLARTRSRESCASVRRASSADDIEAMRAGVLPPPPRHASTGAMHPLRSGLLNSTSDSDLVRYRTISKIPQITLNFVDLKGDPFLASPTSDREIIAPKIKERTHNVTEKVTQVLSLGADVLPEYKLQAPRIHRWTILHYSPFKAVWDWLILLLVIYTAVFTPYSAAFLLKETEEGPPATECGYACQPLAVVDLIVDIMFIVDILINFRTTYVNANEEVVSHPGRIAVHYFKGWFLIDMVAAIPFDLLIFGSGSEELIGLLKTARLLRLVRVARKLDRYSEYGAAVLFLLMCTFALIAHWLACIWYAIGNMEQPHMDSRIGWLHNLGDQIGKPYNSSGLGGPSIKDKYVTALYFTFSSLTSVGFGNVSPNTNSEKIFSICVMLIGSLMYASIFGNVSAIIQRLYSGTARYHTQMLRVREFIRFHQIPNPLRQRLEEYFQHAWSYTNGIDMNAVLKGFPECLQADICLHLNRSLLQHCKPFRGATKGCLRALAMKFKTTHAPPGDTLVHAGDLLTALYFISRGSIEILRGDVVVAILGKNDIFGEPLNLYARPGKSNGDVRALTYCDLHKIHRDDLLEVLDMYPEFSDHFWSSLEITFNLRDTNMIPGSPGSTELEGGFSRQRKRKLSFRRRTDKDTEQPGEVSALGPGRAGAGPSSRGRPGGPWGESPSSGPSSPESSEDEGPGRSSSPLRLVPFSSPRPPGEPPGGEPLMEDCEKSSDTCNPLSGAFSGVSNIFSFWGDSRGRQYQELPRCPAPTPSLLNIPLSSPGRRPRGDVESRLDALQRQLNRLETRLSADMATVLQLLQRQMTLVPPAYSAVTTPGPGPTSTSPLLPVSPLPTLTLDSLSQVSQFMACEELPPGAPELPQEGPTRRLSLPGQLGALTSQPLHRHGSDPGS

Q: Which “hERG current change (%, negative = inhibition) at 10uM” value does the source give for `O=C1CCCc2ccccc2N1Cc1ccc(Cl)cc1Cl` here?
A: Its value is -18.2%.

Q: For `COc1ccc(S(=O)(=O)N2CCOC23CCN(C(=O)c2ccc(Cl)cc2Cl)CC3)cc1`, which “hERG current change (%, negative = inhibition) at 10uM” value is on record?
A: Its value is -68.9%.

Q: Which “hERG current change (%, negative = inhibition) at 10uM” value does the source give for `CC1CCCCC1NCC(=O)NCc1ccc(F)cc1.O=C(O)C(=O)O` (centres unmarked) here?
A: Its value is -8.33%.

Q: `CC(=O)NCCn1c(C)cc2ccccc21` was tested. Which “hERG current change (%, negative = inhibition) at 10uM” value did it give?
A: Its value is -55.1%.

Q: Which “hERG current change (%, negative = inhibition) at 10uM” value does the source give for `CC1CCN(C(C)C(=O)Nc2ccc(S(=O)(=O)N3CCCC3)cc2)CC1` (centres unmarked) here?
A: The value was -6.3%.

Q: `CCCn1c(N2CCN(C(=O)/C=C/C(=O)O)CC2)nc2ccccc21` was tested. Which “hERG current change (%, negative = inhibition) at 10uM” value did it give?
A: The value was 9.76%.

Q: `CCC(=O)N1CCN(c2ccc(NC(=O)c3cc4ccccc4o3)cc2)CC1` was tested. Which “hERG current change (%, negative = inhibition) at 10uM” value did it give?
A: The value was -23.3%.

Q: `COc1ccc(C(=O)C2CCCN(Cc3ccc4nonc4c3)C2)cc1OC` (centres unmarked) was tested. Which “hERG current change (%, negative = inhibition) at 10uM” value did it give?
A: Its value is -67.4%.

Q: For `Cc1cc(=O)n2nc(N3CCC(C(=O)NCCc4ccccc4)CC3)sc2n1`, which “hERG current change (%, negative = inhibition) at 10uM” value is on record?
A: The value was -10.1%.

Q: Which “hERG current change (%, negative = inhibition) at 10uM” value does the source give for `COCCNC(=O)C1CC2Cn3c(nc4ccccc43)C2N1C` (centres unmarked) here?
A: Its value is 11.2%.

Q: For `CCOc1ccc2nc(NC3=NC(C)(C)C=C(C)N3)nc(C)c2c1`, which “hERG current change (%, negative = inhibition) at 10uM” value is on record?
A: The value was -47.8%.

Q: How did the “hERG current change (%, negative = inhibition) at 10uM” value turn out when `O=c1[nH]c(CN2CCNCC2)nc2ccccc12` was run?
A: Its value is -23.4%.

Q: For `Cc1c(C(=O)N2CCN(CCc3ccccc3)CC2)oc2ccccc12`, which “hERG current change (%, negative = inhibition) at 10uM” value is on record?
A: Its value is -72.4%.

Q: How did the “hERG current change (%, negative = inhibition) at 10uM” value turn out when `Cc1cc(C)cc(NC(=O)CSc2nc(=O)n(CCCN3CCOCC3)c3c2CCCC3)c1` was run?
A: The value was -55.2%.

Q: `Cc1cc(Cl)ccc1NC(=O)Cn1cncn1` was tested. Which “hERG current change (%, negative = inhibition) at 10uM” value did it give?
A: Its value is 14.3%.

Q: How did the “hERG current change (%, negative = inhibition) at 10uM” value turn out when `O=C(CN1C(=O)NC(c2ccccc2)(c2ccccc2)C1=O)NC1CCS(=O)(=O)C1` (centres unmarked) was run?
A: The value was 5.23%.

Q: How did the “hERG current change (%, negative = inhibition) at 10uM” value turn out when `CC1=C(C(=O)Nc2ccccc2)C(c2ccc(C)o2)n2c(s/c(=C/c3ccccc3)c2=O)=N1` (centres unmarked) was run?
A: The value was 18.1%.

Q: `CCCc1nc(Nc2nc3ccccc3o2)nc(C)c1C(=O)OCC` was tested. Which “hERG current change (%, negative = inhibition) at 10uM” value did it give?
A: Its value is -18.3%.

Q: `C=CCn1c(NCc2ccccc2)nc2ccccc21` was tested. Which “hERG current change (%, negative = inhibition) at 10uM” value did it give?
A: Its value is -26.4%.

Q: `O=C1c2ccc(Oc3ccc4c(c3)C(=O)N(CCCCO)C4=O)cc2C(=O)N1CCCCO` was tested. Which “hERG current change (%, negative = inhibition) at 10uM” value did it give?
A: The value was -24.1%.

Q: With `Cc1cc(C)c2c(-n3cccc3)c(C(=O)NNS(=O)(=O)c3ccc(Cl)cc3)sc2n1` as the compound, how does the “hERG current change (%, negative = inhibition) at 10uM” value read?
A: The value was 0.175%.

Q: Which “hERG current change (%, negative = inhibition) at 10uM” value does the source give for `C#CCNC(=O)C1=C[C@@H](c2cn(C(C)=O)c3ccccc23)C[C@@H](OCCCCO)O1` here?
A: The value was -40.1%.

Q: `COc1cc(OC)cc(-c2sc3ccc(OC)cc3c2C#CCCO)c1` was tested. Which “hERG current change (%, negative = inhibition) at 10uM” value did it give?
A: Its value is 10.5%.
